PubChem BioAssay AID1159580 (chemical genetic matrix, 2015)
Where “and” joins values, the source holds several entries; their conditions need not be identical. Equal entries are not always repeated. Hit rate of the full screen: of about 5,500 compounds, about 2,000 (36%) were called active. About 18% were inconclusive and are not listed. No stated cut-off is given here; in the data, active means normalized growth mostly below about 0.91 (no sharp cut-off); inconclusive means no clear call, values can overlap the other calls; inactive means mostly above about 0.92. Some of the results follow.

Assay: chemical genetic growth profiling, strain panel (AID 1159580);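 further: tested at 20 µM; growth read once vehicle control cultures reached saturation at 30 °C; 1 = growth at the plate median or of vehicle wells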
Details: S. cerevisiae deletion strains, growth OD

Measured: normalized growth

COC(=O)C1=C(C)NC(C)=C(C(=O)OC)C1c1ccccc1[N+](=O)[O-]
inactive: locus YAL040C, strain CLN3, stronger effect = lower value 0.993 | locus YBR021W, strain FUR4, stronger effect = lower value 0.996 | locus YBR171W, strain sec66, stronger effect = lower value 0.975 | locus YBR229C, strain ROT2, stronger effect = lower value 0.998 | locus YCL016C, strain dcc1, stronger effect = lower value 0.943 | locus YCL029C, strain bik1, stronger effect = lower value 0.97 | locus YCL061C, strain MRC1, stronger effect = lower value 0.933 | locus YCL069W, strain vba3, stronger effect = lower value 0.947 | locus YCR088W, strain abp1, stronger effect = lower value 0.955 | locus YDL005C, strain med2, stronger effect = lower value 0.974 | locus YDL040C, strain nat1, stronger effect = lower value 0.98 | locus YDL074C, strain BRE1, stronger effect = lower value 0.905 | locus YDL101C, strain DUN1, stronger effect = lower value 1.01 | locus YDL185W, strain tfp1, stronger effect = lower value 0.938 | locus YDR001C, strain nth1, stronger effect = lower value 0.975 | locus YDR101C, strain arx1, stronger effect = lower value 0.963 | locus YDR137W, strain rgp1, stronger effect = lower value 0.953 | locus YDR159W, strain sac3, stronger effect = lower value 0.918 | locus YDR195W, strain ref2 0.999 | locus YDR334W, strain swr1, stronger effect = lower value 0.904 | locus YDR335W, strain msn5, stronger effect = lower value 0.969 | locus YDR363W, strain ESC2, stronger effect = lower value 0.992 | locus YDR388W, stronger effect = lower value 0.933 | locus YEL037C, strain rad23, stronger effect = lower value 0.934 | locus YEL061C, strain CIN8 (second series), stronger effect = lower value 0.966 | locus YER002W, strain NOP16, stronger effect = lower value 1 | locus YER016W, strain bim1, stronger effect = lower value 0.944 | locus YER110C, stronger effect = lower value 1 | locus YER111C, strain swi4, stronger effect = lower value 0.94 | locus YER155C, strain BEM2 (second series), stronger effect = lower value 0.987 | locus YER155C, strain BEM2, stronger effect = lower value 1.01 | locus YGL078C, strain dbp3, stronger effect = lower value 0.978 | locus YGL167C, strain pmr1, stronger effect = lower value 0.916 | locus YGL227W, strain vid30, stronger effect = lower value 0.988 | locus YGL240W, strain doc1, stronger effect = lower value 0.96 | locus YGR078C, strain PAC10, stronger effect = lower value 0.991 | locus YGR252W, strain gcn5, stronger effect = lower value 0.997 | locus YHR079C, strain IRE1 (second series), stronger effect = lower value 0.957 | locus YHR079C, strain IRE1, stronger effect = lower value 0.956 | locus YHR094C, strain hxt1, stronger effect = lower value 0.974 | locus YHR142W, strain chs7, stronger effect = lower value 0.894 | locus YIL125W, strain kgd1, stronger effect = lower value 0.948 | locus YIR030C, strain dcg1, stronger effect = lower value 0.992 | locus YJL092W, strain hpr5, stronger effect = lower value 0.945 | locus YJL095W, strain BCK1 (second series), stronger effect = lower value 0.933 | locus YJL095W, strain BCK1, stronger effect = lower value 1 and 0.958 | locus YJL115W, strain asf1, stronger effect = lower value 0.969 | locus YJL129C, strain trk1, stronger effect = lower value 0.89 | locus YJL134W, strain LCB3, stronger effect = lower value 0.963 | locus YJL154C, strain vps35, stronger effect = lower value 0.962 | locus YJL168C, strain set2, stronger effect = lower value 0.952 | locus YJL187C, strain SWE1 (second series), stronger effect = lower value 0.99 | locus YJR066W, strain TOR1, stronger effect = lower value 0.924
active: locus YAL021C, strain ccr4, stronger effect = lower value 0.829 | locus YAL026C, strain drs2, stronger effect = lower value 0.812 | locus YAL030W, strain snc1, stronger effect = lower value 0.896 | locus YBL061C, strain skt5, stronger effect = lower value 0.9 | locus YBR009C, strain hhf1, stronger effect = lower value 0.863 | locus YBR023C, strain chs3, stronger effect = lower value 0.91 | locus YBR231C, strain swc5, stronger effect = lower value 0.836 | locus YBR279W, strain paf1, stronger effect = lower value 0.887 | locus YCL011C, strain gbp2, stronger effect = lower value 0.907 | locus YCL061C, strain MRC1 (second series), stronger effect = lower value 0.829 | locus YDL035C, strain GPR1, stronger effect = lower value 0.725 | locus YDL134C, strain PPH21, stronger effect = lower value 0.783 | locus YDL192W, strain arf1, stronger effect = lower value 0.85 | locus YDR069C, strain doa4, stronger effect = lower value 0.719 | locus YDR162C, strain NBP2, stronger effect = lower value 0.388 | locus YDR297W, strain sur2, stronger effect = lower value 0.854 | locus YDR318W, strain mcm21, stronger effect = lower value 0.827 | locus YDR392W, strain spt3, stronger effect = lower value 0.73 | locus YDR502C, strain sam2, stronger effect = lower value 0.876 | locus YEL003W, strain gim4, stronger effect = lower value 0.895 | locus YEL061C, strain CIN8, stronger effect = lower value 0.918 | locus YER015W, strain faa2, stronger effect = lower value 0.828 | locus YER167W, strain BCK2, stronger effect = lower value 0.894 | locus YFR010W, strain ubp6, stronger effect = lower value 0.864 | locus YGL086W, strain mad1, stronger effect = lower value 0.799 | locus YGL173C, strain kem1, stronger effect = lower value 0.729 | locus YGL248W, strain PDE1, stronger effect = lower value 0.787 | locus YGL253W, strain hxk2, stronger effect = lower value 0.878 | locus YGR135W, strain pre9, stronger effect = lower value 0.799 | locus YHR013C, strain ard1, stronger effect = lower value 0.83 | locus YHR027C, strain rpn1, stronger effect = lower value 0.734 | locus YHR129C, strain ARP1, stronger effect = lower value 0.903 | locus YHR200W, strain rpn10, stronger effect = lower value 0.88 | locus YIL066C, strain RNR3, stronger effect = lower value 0.609 | locus YIL073C, strain SPO22, stronger effect = lower value 0.319 | locus YJL164C, strain tpk1, stronger effect = lower value 0.743 | locus YJL166W, strain qcr8, stronger effect = lower value 0.825 | locus YJL187C, strain SWE1, stronger effect = lower value 0.901 | locus YJR043C, strain POL32, stronger effect = lower value 0.752 | locus YJR075W, strain HOC1, stronger effect = lower value 0.822 and 0.894
0.891 (active) and 0.969 (inactive): locus YHR030C, strain SLT2, stronger effect = lower value
